Results on 15 compounds are retold here after PubChem BioAssay (NCATS).

SMILES strings stand for the structures. Several values for one entry are separate records, joined by “and”; a condition that tells them apart may be missing. Identical values can stand only once. Results filed as inconclusive are left out. Where a structure was tested more than once in an assay, its records may differ in their call. Activity calls are given as the source filed them. Unless noted, calls come from the whole dose curve; as a rule, active = well fitted curve in the direction sought with a large enough effect; inconclusive = small, poorly fitted or top-dose-only effect, or another doubt; inactive = no such curve, though single readings can be large; an effect the other way counts as inactive or inconclusive.

A short description of test [1]: NCATS anti-infectives library activity on HEK293 viability as a counter-qHTS vs the C. elegans viability qHTS (AID 1745854).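 Note: HEK293 cells exposed to compounds for 24 hr before the viability read; % is set by controls: 0 for no effect and ±100 for the full control effect.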 Put shortly: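 Cytotoxicity in human HEK293 cells is measured by ATP-dependent CellTiter-Glo luminescence following a 24 hr incubation with titrated library compounds at 37C. Top final concentration is 41.7 uM.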
(In general: qHTS replaces the single test concentration by a dilution series.)

Test [2] concerns the target Glutathione peroxidase 1 (Homo sapiens) (UniProt P07203). As to the kind of experiment: Primary qHTS Assay for Inhibitors of Recombinant Selenoprotein Glutathione Peroxidase 1 (GPX1) (AID 1845191). Note: nearly all actives have a fitted effect of over 65% in size. Put shortly:
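GR-coupled assay: compounds preincubated 30 min at room temperature with GPX1, then reaction started with CHP; final 10 nM GPX1, 1 mM GSH, 0.5 mM CHP, 0.5 mM NADPH, 100 nM GR, 0.01% BSA, pH 7.5 Tris buffer. NADPH fluorescence (340/450 nm) read at 0 and 15 min.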

Test [3] has as its target Phospholipid hydroperoxide glutathione peroxidase GPX4 (Homo sapiens) (UniProt P36969). The test is described as follows: Primary qHTS Assay for Inhibitors of Recombinant Selenoprotein Glutathione Peroxidase 4 (GPX4) (AID 1845192). For activity change, negative = inhibition: % is set by controls: 0 for no effect and ±100 for the full control effect. Note: nearly all actives have a fitted effect of over 65% in size. Note: potency is the fitted concentration of half-maximal effect. The essentials: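 GR-coupled assay: recombinant GPX4 preincubated 30 min with compound at room temperature; final 200 nM GPX4, 1 mM GSH, 0.5 mM cumene hydroperoxide, 0.5 mM NADPH, 100 nM GR, 0.01% BSA, pH 7.5 Tris. NADPH fluorescence (340/450 nm) read at 0 and 15 min.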

For test [4], the target named is Luciferin 4-monooxygenase (Photinus pyralis) (UniProt P08659). The test is described as follows: Primary firefly luciferase (FLuc) qHTS assay for identification of artifact compounds. (AID 1845220).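 For activity change, negative = inhibition: plate controls were DMSO vehicle for no effect and no enzyme for full effect.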 Note: nearly all actives have a fitted effect of over 60% in size. The essentials: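 D-luciferin and ATP (10 uM each, final) in Tris acetate buffer pH 7.6 were incubated with compounds for 15 min at room temperature. The reaction was started with 10 nM Photinus pyralis luciferase and luminescence read after 5 min. Percent inhibition was fitted to a 4-parameter Hill equation.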

A short description of test [5]: Primary fluorescence-based thiol-reactive (MSTI) qHTS assay for identification of artifact compounds. (AID 1845221). Note: nearly all actives have a fitted effect of over 65% in size. Note: potency is the fitted concentration of half-maximal effect. The essentials: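 One-hour, room-temperature, dark incubation of compound with 4 uM MSTI in PBS (pH 7.4, 2% DMSO) precedes a fluorescence read at 525 nm excitation, 598 nm emission; Hill-equation fitting yields concentration-response values.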
Test [6] relates to Nanoluciferase (engineered Oplophorus gracilirostris luciferase). The test is described as follows: Primary Nanoluciferase (NLuc) qHTS assay for identification of artifact compounds. (AID 1845222).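 Note: 0% = DMSO and -100% = no enzyme.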 The essentials:
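Diluted conditioned medium from NLuc-expressing S16 cells treated with compounds for 15 min at room temperature, then Nano-Glo substrate added; luminescence read after 5 min. Percent inhibition versus no-enzyme and DMSO controls fitted to 4-parameter Hill equation.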

Test [7] is described as follows: Primary redox qHTS assay for identification of artifact compounds. (AID 1845223).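 Note: 0% = DMSO and 100% = reference compound.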 Put shortly:
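Amplex Red (25 uM) and HRP (250 mU/mL) in HBSS, with compounds for 15 min, then 250 uM DTT for 30 min, room temperature, dark. Fluorescence 525/598 nm read; normalized to DMSO and 10 uM DA3003; Hill fit.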

The target in test [8] is Catechol O-methyltransferase (Homo sapiens) (UniProt P21964). As to the kind of experiment: Confirmatory Screen for Target Class Profiling of Small Molecule Inhibitors of Methyltransferases (AID 1745852; calls by dose curve; note: potency is the fitted concentration of half-maximal effect; for activity change, negative = inhibition: % is set by controls: 0 for no effect and ±100 for the full control effect). The settings on record: MTase-Glo luminescence, SAH detection, recombinant enzyme; measured here: COMT max response; stronger effect = lower value.
Test [9] concerns the target Guanidinoacetate N-methyltransferase (Homo sapiens) (UniProt Q14353). The description is as above. The settings on record: activity change, negative = inhibition: at 57.3 µM (top of the series) unless noted.
For test [10], the target named is Nicotinamide N-methyltransferase (Homo sapiens) (UniProt P40261). Described as above. The settings on record: MTase-Glo luminescence, SAH detection, recombinant enzyme; measured here: NNMT max response; stronger effect = lower value.
For test [11], the target named is Phenylethanolamine N-methyltransferase (Homo sapiens) (UniProt P11086). The description is as above. The settings on record: MTase-Glo luminescence, SAH detection, recombinant enzyme; measured here: PNMT max response; stronger effect = lower value.
Chain of Phenylethanolamine N-methyltransferase (Homo sapiens) (P11086 whole entry, looked up): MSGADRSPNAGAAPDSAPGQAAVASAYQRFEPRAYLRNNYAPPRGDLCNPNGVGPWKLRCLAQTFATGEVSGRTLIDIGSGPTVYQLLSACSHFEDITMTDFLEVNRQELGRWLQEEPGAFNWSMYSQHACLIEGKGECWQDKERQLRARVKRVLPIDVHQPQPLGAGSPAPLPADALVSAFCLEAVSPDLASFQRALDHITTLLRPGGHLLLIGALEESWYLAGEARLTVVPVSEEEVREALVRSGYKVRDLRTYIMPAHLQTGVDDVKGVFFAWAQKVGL

Chain of Catechol O-methyltransferase (Homo sapiens) (P21964 whole entry, looked up): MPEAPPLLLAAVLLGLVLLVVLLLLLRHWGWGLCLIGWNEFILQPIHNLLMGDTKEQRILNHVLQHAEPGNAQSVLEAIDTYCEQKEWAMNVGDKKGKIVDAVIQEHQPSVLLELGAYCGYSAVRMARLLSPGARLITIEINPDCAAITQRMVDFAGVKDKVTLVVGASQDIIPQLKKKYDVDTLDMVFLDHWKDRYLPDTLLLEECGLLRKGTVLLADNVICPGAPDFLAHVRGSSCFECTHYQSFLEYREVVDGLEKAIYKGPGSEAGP
Chain of Glutathione peroxidase 1 (Homo sapiens) (P07203 whole entry, looked up): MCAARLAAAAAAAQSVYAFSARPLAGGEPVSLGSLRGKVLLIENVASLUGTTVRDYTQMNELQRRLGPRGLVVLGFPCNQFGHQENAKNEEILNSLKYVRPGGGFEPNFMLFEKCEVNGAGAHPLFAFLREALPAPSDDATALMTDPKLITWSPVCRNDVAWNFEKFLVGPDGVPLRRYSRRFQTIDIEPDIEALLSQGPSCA
Chain of Nicotinamide N-methyltransferase (Homo sapiens) (P40261 whole entry, looked up): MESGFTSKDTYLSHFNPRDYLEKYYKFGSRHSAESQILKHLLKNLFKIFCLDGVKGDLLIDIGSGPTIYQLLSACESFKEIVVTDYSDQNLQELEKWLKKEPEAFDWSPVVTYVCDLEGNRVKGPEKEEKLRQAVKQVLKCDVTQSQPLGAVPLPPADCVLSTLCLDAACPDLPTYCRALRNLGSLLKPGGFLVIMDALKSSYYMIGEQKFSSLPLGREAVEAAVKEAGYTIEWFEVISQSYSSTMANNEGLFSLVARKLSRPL
Chain of Phospholipid hydroperoxide glutathione peroxidase GPX4 (Homo sapiens) (P36969 whole entry, looked up): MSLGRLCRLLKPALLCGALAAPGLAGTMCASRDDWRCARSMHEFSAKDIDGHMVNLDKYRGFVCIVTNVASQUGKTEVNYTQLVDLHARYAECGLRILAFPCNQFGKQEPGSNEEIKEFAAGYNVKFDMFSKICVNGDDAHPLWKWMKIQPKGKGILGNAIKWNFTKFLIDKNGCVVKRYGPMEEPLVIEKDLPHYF

Consider `CC(C)(CNC(=O)c1cccc(-c2noc(C(F)(F)F)n2)c1)c1coc(-c2ccccc2)n1`, for which the outcome in test [1] is “inactive”. For the same compound, the Potency result in [2], in test [3], in [4], in test [5], in test [6] and in test [7] was “inactive” in each case.
With `COc1ccc2nc3n[nH]c(C)c3c(NCCOCCO)c2c1`, the activity is -59.3% in test [8], -38.5% in test [10] and -54.6% in [11]. Also, the Potency in [9] is 27.1 µM (active). Besides, the Potency result in [2], in [4], in test [6] and in [7] was “inactive” throughout.
In the case of `COc1ccc(NC(=O)c2ccc(C(=N)N(C)C)cc2)c(C(=O)Nc2ccc(Cl)cn2)c1`, in test [1], the outcome was “inactive”. The Potency entry in [2], in test [3], in test [4], in test [5], in test [6] and in [7] was “inactive” in each case.
In the case of `Cc1ccc(C)c(-c2cc(C(F)(F)F)nn2-c2ccc(S(N)(=O)=O)cc2)c1`, the activity is -7.64% in test [8], -48.6% in test [10] and -4.27% in test [11]. For the same compound, the activity change, negative = inhibition in [9] is -5.49%. In addition, the Potency entry in test [3], in test [4], in [5], in test [6] and in [7] was “inactive” throughout.
For `Cc1onc(-c2ccccc2)c1C(=O)N1CCN(c2ccc([N+](=O)[O-])cc2Cl)CC1`, in [1], the outcome is “inactive”. The Potency result in test [2], in test [3], in test [4], in test [6] and in [7] was “inactive” each time.
On to `Cc1ccc(CNc2ncnc3ccc(-c4ccc(CO)o4)cc23)o1`, for which the activity in test [8] is -5.85%; in test [10], -7.73%; in test [11], -9.87%. Besides, in test [9], the activity change, negative = inhibition was -1.25%. The Potency result in test [2], in test [4], in [5], in test [6] and in test [7] was “inactive” in each case.
As for `CCC[C@@]1(CCc2ccccc2)CC(O)=C([C@H](CC)c2cccc(NS(=O)(=O)c3ccc(C(F)(F)F)cn3)c2)C(=O)O1`, the outcome in test [1] is “inactive”. The Potency result in test [2], in test [4], in test [5] and in test [6] was “inactive” in each case. Further, the Potency result in test [3] is “inactive and 6.31 µM (active)”.
`N#Cc1ccc(N2N=C3c4ccc(C(=O)O)cc4CC[C@@H]3[C@@H]2C2CCCC2)cc1Cl`: the activity in [8] was 7.42%; in [10] it was -82.8%; in test [11], 0.228%. Besides, the activity change, negative = inhibition in test [9] was -0.344%. The Potency result in test [2], in [4], in test [5], in test [6] and in test [7] was “inactive” throughout.
On to `CC(C)CCNC(=O)[C@H](CC(C)C)NC(=O)[C@H]1O[C@@H]1C(=O)O`, for which the outcome in test [1] is “inactive”. In addition, the Potency entry in test [2], in [3], in test [4], in test [5], in test [6] and in [7] was “inactive” each time.
For `Cc1cc(N2CCOCC2)ccc1Nc1nc(NC2CCCCC2)c2[nH]cnc2n1`, the activity in test [8] was -13.2%; in [10], -20.9%; in test [11], -9.51%. Also, in test [9], the activity change, negative = inhibition is -8.72%. Also, the Potency in [5] was 1.68 µM (active). Moreover, the Potency entry in [6] and in [7] was “inactive” each time.
Regarding `CCCCCc1ccc(/C=C/C(=O)Nc2cc(Cl)ccc2C(=O)O)cc1`, the activity in [8] is -6.7%; in [10] it was -47.8%; in test [11], -21.5%. Besides, in [9], the Potency is 42.9 µM (active). Further, the Potency entry in [4], in test [5], in test [6] and in [7] was “inactive” each time.
As to `O=C(NO)c1ccc(CC(=O)N(CCO)c2ccccc2)cc1`, the outcome in test [1] is “inactive”. The Potency result in test [2], in [3], in test [4], in [6] and in [7] was “inactive” in each case.
As to `CCC(CC)C(c1ccc(Nc2nc3ccccc3s2)cc1)n1cncn1` (configuration not stated), the activity in test [8] is -3.56%; in [10], -14.5%; in [11], -5.31%. For the same compound, the activity change, negative = inhibition in [9] was -4.47%. Also, the Potency result in test [2], in test [4], in test [5], in test [6] and in [7] was “inactive” in each case.
Regarding `COc1cc(C[C@H]2C(=O)OC[C@@H]2Cc2ccc(OC)c(OC)c2)ccc1O`, the outcome in [1] was “inactive”. In addition, the Potency result in [2], in test [3], in test [4], in test [5], in test [6] and in test [7] was “inactive” in each case.
As to `O=c1[nH]c([C@@H]2CCCN2)nc2c1oc1ccc(Cl)cc12`, the outcome in test [1] was “inactive”. The Potency entry in test [2], in test [3], in test [4], in test [5], in test [6] and in test [7] was “inactive” throughout.
